From PubChem BioAssay
In the library only some 4% were active in any assay of this set; here they are far more common.
ADAM10 inh: inhibitors of human ADAM10; O14672; recombinant ADAM10, EDANS/DABCYL FRET peptide cleavage, 3 h; inhibition, % at 7 µM; actives 0.62% (n = 370,000);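 active = inhibition above a per-campaign cutoff equal to the mean of compounds falling between control-based bounds plus 3 SD, cut at about 20% in these data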;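 also: 0% = DMSO wells while the 100% control is not disclosed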
ADAM17 inh: inhibitors of human ADAM17; inhibition, % at 6.95 µM; AID 720648; P78536; actives 0.83% (n = 370,000); recombinant ADAM17, EDANS/DABCYL FRET peptide cleavage;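 active = inhibition above the mean of compounds lying between control limits plus 3 SD, set per campaign, cut at about 8.5% in these data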;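 also: 0% = DMSO-only wells as the low control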
FAS-TE inh: inhibitors of human fatty acid synthase thioesterase domain. inhibition, % at 15 µM. actives 0.67% (n = 360,000). P49327. recombinant FAS-TE, OMFH fluorogenic substrate, fluorescence endpoint;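 active = compounds whose normalised, plate-corrected inhibition of enzyme fluorescence in the single-dose primary screen is 50% or more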;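 also: 0% = DMSO with enzyme and 100% = substrate without enzyme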
aDG glyco up: increases alpha dystroglycan glycosylation; Pro5-aDG cells, alpha-DG glycosylation AlphaScreen (IIH6); 0% Pro5, 100% B10-LARGE cell signal; activation, % at 10 µM; actives 0.22% (n = 360,000); AID 624168;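 active = activation of at least 8% versus controls, or a plate z-score of at least 8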;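 also: Pro5 are CHO cells carrying HIG-tagged alpha-DG that lacks glycosylation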
GRIN3A LBD mod: modulators (binders) of human NR3A ligand-binding domain; NR3A LBD differential scanning fluorimetry, Tm shift; 0% = protein alone, 100% = glycine-bound protein; Tm shift relative to glycine control, % at 25 µM; actives 2.5% (n = 340,000); AID 1259313;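 active = melting temperature shift of at least 10% of the positive control shift, at one fixed dose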
aDG conf: alpha-DG glycosylation activation, confirmation; shares compounds with aDG glyco up; actives 17% (n = 600); activation, % at 10 µM (by protocol); AID 651671; Pro5-aDG cells, IIH6 AlphaLISA; scaled to LARGE-overexpressing B10 cells as 100%;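 active = activation of at least 7% in one or more replicates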;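 also: cells exposed to compound for two days before detection; 0% = DMSO-treated Pro5 cells and 100% = DMSO-treated B10-LARGE cells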
The depositor's hits bear a star.

For O=C(Nc1cccnc1)c1cccnc1Cl the results were ADAM10 inh 1.8, ADAM17 inh -2.0, FAS-TE inh -6.5, aDG glyco up -0.1 and GRIN3A LBD mod -0.1.
Screening COc1ccc(Cl)cc1C(=O)NNC(=O)c1cccc([N+](=O)[O-])c1 returned ADAM10 inh -1.9, ADAM17 inh -4.9, FAS-TE inh 36.5, aDG glyco up 3.3*, GRIN3A LBD mod -2.3 and aDG conf 0.0.
For N/C(=N\N=C\c1cccc([N+](=O)[O-])c1)c1nonc1N the results were ADAM10 inh 5.0, ADAM17 inh 2.9, FAS-TE inh 0.1, aDG glyco up 2.9 and GRIN3A LBD mod -0.1.
Screening CCc1nc(CN2CCCC(C(=O)c3ccc4c5c(cccc35)CC4)C2)c(C)[nH]1 (stereo not given) returned ADAM10 inh -467.1, ADAM17 inh -140.2, FAS-TE inh -0.7, aDG glyco up 7.3*, GRIN3A LBD mod -1.3 and aDG conf -0.6.
Cc1cc(OCc2nc(-c3cccs3)no2)cc(C)c1Cl was read as ADAM10 inh -0.5, ADAM17 inh 0.8, FAS-TE inh 27.9, aDG glyco up 7.7*, GRIN3A LBD mod -6.9 and aDG conf 0.2.
Screening Cc1nc(NC(C)c2ccccc2)c2oc3ccccc3c2n1 (stereo not given) returned ADAM10 inh 2.9, ADAM17 inh -1.6, FAS-TE inh 6.8, aDG glyco up 6.7*, GRIN3A LBD mod -0.8 and aDG conf 0.3.
CCCCOc1ccc(C(=O)NCC(=O)NCc2ccccn2)cc1 was read as ADAM10 inh -0.1, ADAM17 inh -1.1, FAS-TE inh -5.3, aDG glyco up 7.3*, GRIN3A LBD mod -3.2 and aDG conf 0.1.
`Cc1ccc(SCn2nnc3ccccc3c2=O)c(C)c1` gave ADAM10 inh 10.2, ADAM17 inh -1.0, FAS-TE inh 16.4, aDG glyco up 0.3 and GRIN3A LBD mod 0.2.
CCC(C)[C@H]1COCCS(=O)(=O)N1Cc1ccccc1F (stereo not given in full) was read as ADAM10 inh 3.3, ADAM17 inh -3.0, FAS-TE inh -0.5, aDG glyco up 0.2 and GRIN3A LBD mod -4.1.
For CCc1ccc(OCCCCN(C)Cc2ccccc2)cc1 the results were ADAM10 inh 2.4, ADAM17 inh -1.7, FAS-TE inh 0.5, aDG glyco up 1.8*, GRIN3A LBD mod 3.4 and aDG conf 0.8.
Screening CCCCNC(=O)[C@@H]1CCCN1S(=O)(=O)c1cccc2cccnc12 returned ADAM10 inh -7.6, ADAM17 inh -1.9, FAS-TE inh -10.2, aDG glyco up 0.1 and GRIN3A LBD mod 1.9.
For O=S(=O)(c1ccc(Cl)cc1)c1cnc(-c2cccnc2)nc1-c1ccccc1 the results were ADAM10 inh 0.1, ADAM17 inh -4.5, FAS-TE inh -2.9, aDG glyco up -0.1 and GRIN3A LBD mod -0.6.
For COc1cccc(-c2ccc3c(c2)C2CC3CCN2C(=O)c2ccc(Cl)cc2)c1 (stereo not given) the results were ADAM10 inh -0.9, ADAM17 inh -2.1, FAS-TE inh 16.9, aDG glyco up 0.1 and GRIN3A LBD mod 1.0.
For CCOC(=O)C1CCCN(S(=O)(=O)c2ccc(C)cc2)C1 (stereo not given) the results were ADAM10 inh 6.0, ADAM17 inh -2.6, FAS-TE inh -4.7, aDG glyco up 1.0 and GRIN3A LBD mod -0.3.
`COc1cc(OC)cc(C(=O)Nc2cccc(N3CCCC3)c2)c1` gave ADAM10 inh -1.2, ADAM17 inh 2.6, FAS-TE inh -2.7, aDG glyco up 3.7*, GRIN3A LBD mod -21.6 and aDG conf 1.8.
`CCCCCCc1nc2ccccc2c(=O)n1NC(=O)c1c(O)c2c(n(CC(C)C)c1=O)CCCC2` gave ADAM10 inh 0.3, ADAM17 inh -4.4, FAS-TE inh 22.4, aDG glyco up 6.3*, GRIN3A LBD mod 5.9 and aDG conf 2.1.
For CCOC1=C2CN(S(=O)(=O)c3ccc(C)cc3)[C@H](c3ccccc3)C[C@@H]2N(S(=O)(=O)c2ccc(C)cc2)[C@H](c2ccccc2)C1 the results were ADAM10 inh -6.2, ADAM17 inh -1.7, FAS-TE inh 21.6, aDG glyco up 6.8* and aDG conf -1.1.
CC(C)OCCCNC(=O)CN1CCN(Cc2ccc(Cl)cc2)C1=O was read as ADAM10 inh 9.2, ADAM17 inh -3.3, FAS-TE inh -0.4, aDG glyco up 0.2 and GRIN3A LBD mod -1.8.
Cc1cccc(C)c1NC(=O)C(c1ccncc1)N1CCN(C)CC1 (stereo not given) was read as ADAM10 inh -19.1, ADAM17 inh -6.2, aDG glyco up 9.8* and aDG conf 0.3.
For N#Cc1nc(COc2ccc(Br)cc2)oc1N1CCCCCC1 the results were ADAM10 inh 0.6, ADAM17 inh 2.4, FAS-TE inh 30.7, aDG glyco up -0.2 and GRIN3A LBD mod 1.0.
Screening CN(c1cccc2cccnc12)S(=O)(=O)c1ccccc1 returned ADAM10 inh 0.2, ADAM17 inh 1.6, FAS-TE inh -3.4, aDG glyco up -0.1 and GRIN3A LBD mod 3.7.
`COc1cc(C#Cc2c(-c3cncn3C)n(C)c3ccc(Br)cc23)cc(OC)c1` gave ADAM10 inh -45.2, ADAM17 inh -12.9, FAS-TE inh 33.1, aDG glyco up 5.0*, GRIN3A LBD mod -8.2 and aDG conf 0.8.
Screening O=C(NCC[C@@H]1CC[C@@H](NS(=O)(=O)c2ccccc2)[C@@H](CO)O1)c1cc(Cl)cc(Cl)c1 returned ADAM10 inh -6.3, ADAM17 inh -4.5, aDG glyco up 7.7* and aDG conf -0.1.
CC(C)(C)c1ccc(-n2ncc3c2CCCC3NC(=O)C2(C(N)=O)CC2)cc1 (stereo not given) was read as ADAM10 inh 1.1, ADAM17 inh -1.4, FAS-TE inh 0.9, aDG glyco up 9.6*, GRIN3A LBD mod 0.7 and aDG conf 2.3.
O=C(Nc1cccc2ccccc12)c1ccccc1NS(=O)(=O)c1cccc2cccnc12 was read as ADAM10 inh -8.0, ADAM17 inh -1.2, FAS-TE inh -10.0, aDG glyco up 0.0 and GRIN3A LBD mod -12.2.
For Cc1cccc(OCC(=O)Nc2cc(S(=O)(=O)N3CCOCC3)ccc2N2CCCC2)c1C the results were ADAM10 inh 1.8, ADAM17 inh -3.2, FAS-TE inh 17.8, aDG glyco up 7.4*, GRIN3A LBD mod -1.9 and aDG conf -0.1.
CCOc1cc(NS(=O)(=O)c2ccc(OC)cc2)c(OCC)cc1NC(=O)c1ccco1 was read as ADAM10 inh -0.1, ADAM17 inh -2.9, FAS-TE inh 23.1, aDG glyco up -0.1 and GRIN3A LBD mod -3.6.
For COc1ccc(C)cc1NC(=O)c1nn(-c2ccccc2)cc1OC the results were ADAM10 inh 2.5, ADAM17 inh -0.1, FAS-TE inh 17.8, aDG glyco up 2.5*, GRIN3A LBD mod -8.8 and aDG conf 1.6.
